Many of the other results were omitted from the sample, so hits are more common in it than they were.
STK33 inh = STK33 kinase inhibitors, primary screen, biochemical, luminescence, ADP-Glo, MBP substrate | 27,000 compounds, 0.44% hits | Serine/threonine-protein kinase 33 (Homo sapiens), Q9BYT3 | AID 2322, 2010 | inhibition, % at 12.5 µM; in the data active = inhibition above about 20%; inconclusive = no clear call, values can overlap the other calls
Target sequence (Q9BYT3 whole entry, looked up): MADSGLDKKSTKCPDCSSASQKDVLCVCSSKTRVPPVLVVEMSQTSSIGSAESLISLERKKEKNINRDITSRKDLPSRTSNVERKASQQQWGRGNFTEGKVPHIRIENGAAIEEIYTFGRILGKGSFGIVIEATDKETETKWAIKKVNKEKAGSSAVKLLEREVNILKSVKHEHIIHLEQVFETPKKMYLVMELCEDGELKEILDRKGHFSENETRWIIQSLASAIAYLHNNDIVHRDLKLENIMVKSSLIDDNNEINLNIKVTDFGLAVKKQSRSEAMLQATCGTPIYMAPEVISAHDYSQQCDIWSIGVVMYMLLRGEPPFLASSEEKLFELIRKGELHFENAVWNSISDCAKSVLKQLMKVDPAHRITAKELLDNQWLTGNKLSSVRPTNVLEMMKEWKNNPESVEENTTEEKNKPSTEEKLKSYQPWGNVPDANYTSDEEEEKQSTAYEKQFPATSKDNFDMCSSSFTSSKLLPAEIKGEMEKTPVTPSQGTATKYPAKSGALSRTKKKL
NOMO-1 viab = NOMO-1 AML cell viability reduction, primary screen, STK33 inhibitor project, CellTiter-Glo luminescence; inhibition, % (test concentration not listed); 37,000 compounds, 7.5% hits; NOMO-1 AML viability, 72 h; in the data active = inhibition above about 80%; inconclusive = no clear call, values can overlap the other calls
PD-1 reverse act = activators reversing PD-1 mediated T-cell inhibition, primary screen, luminescence, primary human CD4 T cells, PD-L1 beads; CellTiter-Glo 96 h; AID 2316, 2010; activation, % (no concentration beside the values); 29,000 tested, under 10 active; call rule not given here;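 note: 0% = median vehicle wells and 100% = positive control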
* = called active by the depositor; ? = inconclusive; . = no result given.

SMILES	STK33 inh	NOMO-1 viab	PD-1 reverse act
C[C@@H]1CN([C@@H](C)CO)C(=O)c2cccc(NC(=O)CCCCCC(=O)Nc3ccccc3N)c2O[C@@H]1CN(C)Cc1ccc2c(c1)OCO2	.	?	-1
C[C@H](CO)N1C[C@H](C)[C@H](CN(C)Cc2ccc(Cl)c(Cl)c2)Oc2ccc(NC(=O)Nc3ccc4c(c3)OCO4)cc2CC1=O	.	94*	.
C[C@H]1CN([C@@H](C)CO)C(=O)Cc2cc(NC(=O)C3CC3)ccc2O[C@@H]1CN(C)Cc1ccc(C(=O)Nc2ccccc2N)cc1	.	55	0
O=C1O[C@H](c2ccccc2)[C@H](c2ccccc2)N2[C@H]1[C@@H](C(=O)N1CCN(c3ncccn3)CC1)[C@]1(C(=O)Nc3ccc(C#CCCO)cc31)[C@H]2c1ccccc1OCCO	24*	.	.
CC(=O)Oc1cc(OC(C)=O)c2c(c1)O[C@H](c1ccc(OC(C)=O)c(OC(C)=O)c1)[C@H](OC(C)=O)C2	1	63	.
Cc1cc(C)nc(SCC(O)COc2ccc(Cl)cc2)n1 (stereo unspecified)	-4	-3	.
Cc1ccc(NC(=O)COc2ccccc2)c(NC(=O)c2ccc(Cl)cc2)c1	1	12	2
O=C(COc1ccc(Cl)cc1)CC(=O)c1ccc(Cl)cc1	.	110*	-3
O=C(O)CCc1ccc(F)cc1	.	-17	1
COc1ccc(CN(C)C[C@H]2Oc3ccc(NS(=O)(=O)c4ccc(OC)cc4)cc3C(=O)N([C@H](C)CO)C[C@@H]2C)cc1	.	14	.
COC(=O)c1cc(NC(=O)c2ccco2)cc(C(=O)OC)c1	.	-8	-1
C[C@@H]1CN([C@H](C)CO)C(=O)c2cccc(NC(=O)Nc3ccc(C(F)(F)F)cc3)c2O[C@H]1CN(C)Cc1ccc(Cl)c(Cl)c1	.	104*	-6
O=C(Nc1cc(C(F)(F)F)cc(C(F)(F)F)c1)C(=S)N1CCCCC1	.	34	2
COC(=O)c1ccccc1NC(=O)CN(c1ccc(C)c(Cl)c1)S(C)(=O)=O	-6	29	0
O=C1O[C@H](c2ccccc2)[C@H](c2ccccc2)N2[C@H]1[C@@H](C(=O)N1CCCCCCC1)[C@]1(C(=O)Nc3ccc(C#CC4=CCCCC4)cc31)[C@H]2c1ccccc1OCCO	22*	.	.
COc1ccc(NC(=O)c2ccccc2OCC(=O)Nc2cccc(C)c2C)c(C)c1	-2	22	.
O=P1(N2CCN(c3ccc(Cl)cc3)CC2)COc2ccccc2OC1	.	13	0
C[C@H]1CN([C@@H](C)CO)C(=O)Cc2cc(NC(=O)Nc3ccc(C(F)(F)F)cc3)ccc2O[C@H]1CN(C)C(=O)Nc1ccc2c(c1)OCO2	-6	2	-2
C[C@@H]1CN([C@@H](C)CO)C(=O)c2cc(NC(=O)NC3CCCCC3)ccc2O[C@@H]1CN(C)Cc1ccc(Cl)c(Cl)c1	0	22	-1
Cc1ccc(C(=O)Nc2cccc(NC(=O)COc3ccc(Br)cc3)c2)cc1	6	18	3
O=C1C(=O)N(Cc2ccco2)C(c2cccs2)C1C(=O)c1cccs1 (stereo unspecified)	-1	11	6
O=C1c2ccccc2-c2n[nH]c3cccc1c23	111*	62	-3
C[C@@H]1CN([C@H](C)CO)C(=O)c2cc(NS(=O)(=O)c3ccccc3)ccc2O[C@@H]1CN(C)Cc1ccc(C(=O)Nc2ccccc2N)cc1	.	109*	-1
Cc1nn(CC(O)COc2ccc3cc(Br)ccc3c2)c(C)c1Cl (stereo unspecified)	-5	11	-3
O=C(CSc1nnc(-c2cccs2)n1-c1ccc(Cl)cc1)c1ccc(Cl)cc1	2	22	.
SMILES	STK33 inh	NOMO-1 viab	PD-1 reverse act
O=C(CN1CCCCC1)Nc1ccc(NC(=O)CN2CCCCC2)cc1	0	20	1
C[C@H](CO)N1C[C@H](C)[C@@H](CN(C)Cc2ccc(C(=O)Nc3ccccc3N)cc2)Oc2c(NS(=O)(=O)c3ccc(F)cc3)cccc2C1=O	.	43	-1
O=C(CSc1ncn(-c2ccccc2)n1)Nc1ccccc1Br	3	13	-2
Cc1cc(C)c(C)c(OCC(=O)NCc2cccnc2)c1	-1	31	0
C[C@@H]1CN([C@H](C)CO)C(=O)Cc2cc(NC(=O)Nc3cccc4ccccc34)ccc2O[C@@H]1CN(C)Cc1ccc(-c2ccccc2)cc1	3	94*	-3
CCC(C)c1cc(N)nc2nc3ccccc3n12 (stereo unspecified)	.	23	0
COc1ccc(-c2cc(C)nc(SCC(=O)Nc3cccc(Cl)c3Cl)n2)cc1	-1	5	1
C[C@@H]1CN([C@@H](C)CO)C(=O)c2cccc(NS(=O)(=O)c3ccc(Cl)cc3)c2O[C@H]1CN(C)Cc1ccc(C(=O)Nc2ccccc2N)cc1	.	48	0

High-throughput results from PubChem BioAssay.
